High-throughput results from PubChem BioAssay.
RGS4 inhibitor – Inhibitors of Regulator of G Protein Signaling (RGS) 4: qHTS. Potency, µM (doses to about 114 µM), hits mostly inhibitors. AID 504845, 2011. Transcreener GDP fluorescence polarization, RGS4-accelerated GTP hydrolysis. actives 0.039% (n = 390,000); active = well fitted inhibition curve with a large enough effect; inconclusive = small, poorly fitted or top-dose-only effect; inactive = no such curve, though single readings can be large or run the other way; note: nearly all actives have a fitted effect of over 75% in size
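MLSMR compounds (23 nl, pin-transferred) preincubated 10 min at room temperature with a 500nM (2x) first reagent, then RGS4 at 900nM (2x) plus Transcreener GDP mix added; fluorescence polarization (620/688 nm) read before and after 90 min at 30 °C.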
PI4K2A inh – qHTS for small molecular inhibitors of PI4K2A; Phosphatidylinositol 4-kinase type 2-alpha (Homo sapiens), Q9BTU6; purified PI4K2A, ADP-Glo luminescence, 1 h; stronger effect = lower value; activity change, negative = inhibition, % at 76.9 µM; actives 0.13% (n = 420,000); in the data active = activity change below about -50%; inconclusive = mostly about -30% to -49%
Target sequence (Q9BTU6 whole entry, looked up): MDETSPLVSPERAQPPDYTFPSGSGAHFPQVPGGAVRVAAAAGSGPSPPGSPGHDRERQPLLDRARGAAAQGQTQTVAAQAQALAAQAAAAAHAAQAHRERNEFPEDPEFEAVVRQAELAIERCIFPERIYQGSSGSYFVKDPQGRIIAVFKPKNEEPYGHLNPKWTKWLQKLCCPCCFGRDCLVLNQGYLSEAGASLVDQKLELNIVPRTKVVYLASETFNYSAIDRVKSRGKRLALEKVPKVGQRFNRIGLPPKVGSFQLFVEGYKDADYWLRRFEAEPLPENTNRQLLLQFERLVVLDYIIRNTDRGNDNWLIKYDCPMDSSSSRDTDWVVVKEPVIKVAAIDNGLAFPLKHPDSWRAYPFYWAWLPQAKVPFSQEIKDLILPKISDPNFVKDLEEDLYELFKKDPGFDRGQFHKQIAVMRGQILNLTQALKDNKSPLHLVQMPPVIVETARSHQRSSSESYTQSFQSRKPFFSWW
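PI4K2A activity was measured by ADP-Glo luminescence: enzyme (4 ug/mL stock) and phosphatidylinositol (1.2 mM stock) in Tris pH 7.5/MgCl2/EGTA/Triton X-100 buffer were reacted with ATP (300 microM stock) for one hour at ambient temperature.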
DRD3 antagonist – qHTS of D3 Dopamine Receptor Antagonist: qHTS. D(3) dopamine receptor (Homo sapiens), P35462. D3R cells, DiscoveRx beta-arrestin luminescence, antagonist mode; stronger effect = lower value. max response, negative = inhibition, %. actives 2.5% (n = 360,000); in the data active = max response below about -50%; inconclusive = no clear call, values can overlap the other calls
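Cells expressing the human receptor were seeded at 1500 cells/well, incubated overnight at 37 degrees C in 5% CO2, then exposed to library compounds with dopamine controls for 90 minutes at 37 degrees C before luminescent detection.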
LDHA block – qHTS assay for inhibitors of human lactate dehydrogenase; actives 0.15% (n = 480,000); purified LDHA, NADH/diaphorase-resazurin fluorescence; stronger effect = lower value; activity change, % (values are at about 110 or 230 µM); L-lactate dehydrogenase A chain (Homo sapiens), P00338; AID 1347041, 2019; in the data active = activity change below about -30%; inconclusive = mostly about -25% to -30%
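LDH5 2 nM; NADH 0.06 mM, pyruvate 0.2 mM; 200 mM Tris pH 7.4, EDTA, Tween-20; 5 min RT. Detection: diaphorase 0.133 mg/mL + resazurin 37 µM, fluorescence ex540/em590 at 0 and 20 min; normalized to enzyme-free and DMSO wells.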
Akt phos inh – HTS Assay for Inhibitors of Akt Phophorylation: Primary Screen | Neuro2A IGF-stimulated pAkt S473 HTRF, 20 min; stronger effect = lower value | actives 0.32% (n = 360,000) | activity change, % for hits at 50 µM; in the data active = activity change below about -80%; inconclusive = mostly about -51% to -80%
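Single-point screen (50 µM final compound) in Neuro2A cells stimulated 20 min with 6 nM IGF at 37 deg C. After lysis, Ser473-phosphorylated Akt read by HTRF (ex 330 nm, em 615/665 nm) as the 665/615 ratio.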
D3 ag – qHTS of D3 Dopamine Receptor Agonist: qHTS; D(3) dopamine receptor (Homo sapiens), P35462; D3R DiscoveRx beta-arrestin cells, luminescence, 90 min; max activation, %; actives 0.58% (n = 410,000); AID 652048, 2013; in the data active = max activation above about 30%
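Agonist-mode cell screen: cells plated at 1500/well and incubated overnight at 37 °C, then exposed to library compounds for 90 min at 37 °C. Detection reagent was added for 30–60 min at room temperature, and luminescence was read.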
Of the large screens only hits and unclear results are named; the others gave an inactive call. In the library only some 2.8% were active in any assay of this set; here they are far more common.

CCCc1cc(C(=O)OCC(=O)c2ccc3c(c2)OCCO3)sc1C	none (no result: RGS4 inhibitor, PI4K2A inh, DRD3 antagonist, Akt phos inh, D3 ag)
c1ccc(-c2nc(N3CCCCCC3)c3ccccc3n2)nc1	DRD3 antagonist -127
CO[C@@H]1CN(C)C(=O)c2cc(NC(=O)NC3CCCCC3)ccc2OC[C@@H](C)N(CC2CCOCC2)C[C@@H]1C	DRD3 antagonist -60 (no result: RGS4 inhibitor)
O=C1c2ccccc2C(=O)N1CCc1c(-c2ccccc2)[nH]c2ccccc12	D3 ag 33
CC(=O)C1=C(c2ccc(Br)cc2)C(=O)c2ccccc2C1=O	DRD3 antagonist -87
COc1ccc(C)c(-n2c(=O)n(Cc3ccccc3)c(=O)c3[nH]cnc32)c1	DRD3 antagonist -97
CC(NC(=O)C12CC3CC(CC(C3)C1)C2)c1ccc2c(c1)OCCO2 (centres undefined)	D3 ag 32
CNC(=O)C1CCCCN1C(=O)Cc1nc(-c2cccs2)oc1C (centres undefined)	none (no result: RGS4 inhibitor, PI4K2A inh, DRD3 antagonist, Akt phos inh, D3 ag)
CCOC(=O)C(=O)Nc1ccc(S(=O)(=O)N2CCOCC2)cc1OC	none (no result: Akt phos inh)
COc1cc2c(cc1OC)C1=CC3(C(=O)Nc4c(C)cccc43)C(C#N)=C(N)N1CC2 (centres undefined)	none (no result: RGS4 inhibitor, PI4K2A inh, DRD3 antagonist, Akt phos inh, D3 ag)
Cc1cc2nc(C3CCN(CC4COc5ccccc5O4)CC3)[nH]c2cc1C (centres undefined)	DRD3 antagonist -50.2
CS(=O)c1ccc(C(=O)Nc2ccc(N3CCOCC3)cn2)cc1 (centres undefined)	none (no result: RGS4 inhibitor, PI4K2A inh, DRD3 antagonist, Akt phos inh, D3 ag)
CC1(C(=O)NS(=O)(=O)c2cccc(OC(F)F)c2)CCN1C(=O)c1cccc(F)c1 (centres undefined)	none (no result: RGS4 inhibitor)
Cc1sc2nc(CSc3ccccc3)nc(N3CCN(C)CC3)c2c1C	DRD3 antagonist -93
COc1ccc(Cc2nnc(Nc3ccc4ccccc4c3)[nH]c2=O)cc1OC	none (no result: RGS4 inhibitor, PI4K2A inh, DRD3 antagonist, Akt phos inh, D3 ag)
O=C(Cn1c(=O)c2cccn2c2ccc(F)cc21)NCCCN1CCN(c2ccccc2F)CC1	DRD3 antagonist -92
Cn1cccc1/C=N\NC(=O)C1COc2ccc(C(C)(C)C)cc2O1 (centres undefined)	none (no result: Akt phos inh)
CCN(CC)CCN(C(=O)c1ccc2c(c1)CCCC2)c1nc2c(C)cccc2s1	DRD3 antagonist -51
CCOC(=O)CCc1c(C(=O)OCC)[nH]c(CC)c1C(=O)OCc1ccccc1	D3 ag 31
Cc1ccc(-c2nnn(CC(=O)c3c[nH]c4ccccc34)n2)cc1	none (no result: RGS4 inhibitor, PI4K2A inh, DRD3 antagonist, Akt phos inh, D3 ag)
COc1ccccc1CNc1nc2ccccc2n1CCN1CCCCC1	DRD3 antagonist inconclusive
O=c1nc(Nc2ccccc2)oc2ccccc12	none
Cc1cc(C)c2c(-n3cccc3)c(C(=O)NNS(=O)(=O)c3ccccc3)sc2n1	DRD3 antagonist -55
Cc1ccc(NC(=O)Nc2cc3c(cc2Oc2ccccc2)n(C)c(=O)n3C)c(Cl)c1	none (no result: RGS4 inhibitor, PI4K2A inh, DRD3 antagonist, Akt phos inh, D3 ag)
COc1ccc(C(CNc2ncnc3sc(C)c(C)c23)N(C)C)cc1 (centres undefined)	DRD3 antagonist -71.1
CCCCc1ccc(Nc2nnc(SCC(=O)NC(C)(C)C)s2)cc1	none (no result: RGS4 inhibitor, PI4K2A inh, DRD3 antagonist, Akt phos inh, D3 ag)
Cn1c(=O)c2c(ncn2CC(=O)Nc2ccccc2Cc2ccccc2)n(C)c1=O	none (no result: RGS4 inhibitor, PI4K2A inh, DRD3 antagonist, Akt phos inh, D3 ag)
COc1cc(NC(=O)C(C)n2nc(-c3ccccc3)c3c(c2=O)CCCC3)cc(OC)c1 (centres undefined)	LDHA block -32 (no result: RGS4 inhibitor, PI4K2A inh, DRD3 antagonist, Akt phos inh, D3 ag)
CCOC(=O)C1CCN(Cc2oc(CO)cc(=O)c2O)CC1	none
CCCCCC(C=O)CCC(=O)c1ccc(Br)cc1 (centres undefined)	none (no result: RGS4 inhibitor, PI4K2A inh, DRD3 antagonist, Akt phos inh, D3 ag)
CCNC(=O)c1cc(-c2ccc(OC)cc2OC)nc2ccccc12	none (no result: RGS4 inhibitor, PI4K2A inh, DRD3 antagonist, Akt phos inh, D3 ag)
CCCCC(=O)NC(c1ccc(N(CC)CC)cc1)c1ccc2cccnc2c1O (centres undefined)	D3 ag 32.4
COc1ccc(C(=O)Nc2ccccc2CCC2CCCCN2C)cc1 (centres undefined)	none (no result: RGS4 inhibitor, PI4K2A inh, DRD3 antagonist, LDHA block, Akt phos inh)
O=C(N/N=C/c1ccc(OC(F)F)cc1OC(F)F)c1ccc(Br)cc1	DRD3 antagonist -88
COc1ccc(C2Nc3ccccc3C(=O)N2NC(C)=O)c(OC)c1 (centres undefined)	none
O=C(O)c1cnc(-c2ccccc2)nc1Sc1ccccc1	DRD3 antagonist inconclusive, LDHA block -39.7
